Molecules are shown by their SMILES. “And” between values parts separate entries of the source, which are not always exact repeats. Identical values can stand only once.

This assay relates to H9c2. As to the kind of experiment: protection of cardiomyocytes from stress damage, SAR follow-up, cell-based, panel, H9c2 and HL-1, ATP luminescence, set 2 (AID 651871).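 Further: cells exposed to stressor for 2 h before ATP readout; reference of the scale not given here.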 The following applies: H9c2/HL-1 cardiomyocytes, 2-deoxyglucose stress, with 2-deoxyglucose; run 8, at 79 µM (top of the series).

For the molecule `COc1ccc2nc(-c3cc(OC)c(OC)c(OC)c3)cc(C(=O)NCC(=O)Nc3ccc(C(C)=O)cc3)c2c1`, the activity (protection/inhibition) amounted to 83.5%.

As to `CCOC(=O)c1cccc(NC(=O)CNC(=O)c2cc(-c3cc(OC)c(OC)c(OC)c3)nc3ccccc23)c1`, the activity (protection/inhibition) was 92.9%.

As for `COc1ccc2c(c1OC)C(=O)N1c3ccccc3C(=O)N(Cc3cccc(Cl)c3Cl)C21` (stereo not drawn), the activity (protection/inhibition) is 89.8% and 74.3% and -3.43%.

Values taken from PubChem BioAssay AID651871 (Sanford-Burnham Center for Chemical Genomics, 2012).
